In all, about 69,000 compounds went through this assay and about 10 (0.01%) showed an effect of 50% or more. Only a selection was taken, and strong results are over-represented in it overall.
Molecular target: ClpP1P2 (Mycobacterium tuberculosis (strain ATCC 25618 / H37Rv)) (UniProt P9WPC5+P9WPC3)
Experiment: in vitro assay to detect presence of AMC directly proportional to the activity of ClpP1P2. GHDDI collaboration.
Format: functional
Design: scale not given: direction of the effect not stated beside the values
Conditions: 50 µM

Compound | Percent Effect [%]
CC(C)CN1C[C@H]2N(c3ncccn3)CCC[C@@]2(C(=O)NCC2CC2)C1 | -20.2
O=C([C@H]1C[C@H]2OCC[C@H]2N(CC2CCOCC2)C1)N1CCCCO1 | -11.4
CN(C)C[C@H]1OC[C@@H]2CCN(S(=O)(=O)c3cccs3)C[C@@H]21 | -1.92
NC(=O)c1cc2c(nc1N1C[C@H]3OC(=O)N(C4CCCC4)[C@H]3C1)CCC2 | 3.22
COc1ccc(-c2ncccc2C(=O)N2C[C@H]3CC[C@@H]2C3)cn1 | -2.59
Cc1nc2cc(C3CCN(Cc4cccc(F)c4F)C3)nn2c(O)c1C (stereo unspecified) | 4.6
C[C@H]1C[C@H]2CN(C(=O)CCOc3ccccc3)CC[C@H]2O1 | 5.83
CNC(=O)[C@H]1C[C@@H]2CN(C(=O)c3ccsc3)C[C@@H]2N1S(C)(=O)=O | -13.7
Cn1cc(C(=O)NC[C@H]2OC[C@@H]3CCN(C4CCOCC4)C[C@@H]32)cn1 | -8.58
CCN1CC[C@@]2(C(=O)N3CCOCC3)CCN(C(=O)CC(C)C)CC[C@@H]12 | -11.5
O=C([C@H]1COC[C@H]2CN(Cc3ccco3)C[C@H]21)N1CCCO1 | 3.57
CCN(Cc1nc2c(cnn2C)c(=O)[nH]1)Cc1cccs1 | 61.1
Fc1cccnc1O[C@H]1CN(Cc2ccoc2)[C@@H]2CCCO[C@H]12 | 5.17
CC1=N[C@@]2(CC[C@@H]3CN(Cc4cccc(Cl)c4)C[C@@H]32)C(=O)N1CC1CC1 | 3.49
N#Cc1ccccc1CN1C[C@@H]2CC[C@H](C1)N(CC1CC1)C2=O | -3.85
CN(Cc1ccco1)[C@@H]1CN(Cc2cccnc2)C[C@@H]2CCCO[C@@H]21 | 6.33
Cc1cccc(CN2C(=O)CO[C@@H]3CN(C4CCOCC4)C[C@H]32)c1 | -8.98
CN(C)S(=O)(=O)N1C[C@@H](OCc2ccccn2)[C@H]2OCCC[C@H]21 | 14.2
COCC(=O)N1CC[C@H]2OCC[C@@]2(c2nc(C)no2)C1 | -7.69
O=C1[C@H]2CN(CC3CCOCC3)C[C@H]2CN1Cc1cccc(F)c1 | 7.64
CN(C)S(=O)(=O)N1CCO[C@H]2[C@H](Oc3cccnc3)CC[C@@H]21 | -10.1
Cc1cccc2nc(C(=O)N3CCCC[C@]4(C)NC(=O)CCC[C@H]34)cn12 | -8.66
O=C(Nc1ccccc1-c1ccccc1)N1C[C@@H]2CNC[C@]2(C(=O)O)C1 | 4.15

Compound | Percent Effect [%]
CN(C)S(=O)(=O)N1C[C@H]2CCC[C@@]2(COCC2CC2)C1 | 0.536
Cc1nn(C)c(C)c1S(=O)(=O)N1C[C@@H]2C[C@@H](C)O[C@@H]2C1 | -4.66
COc1cc2c(cc1-c1nc3c(cnn3C(C)C3CC3)[nH]1)OCO2 (stereo unspecified) | 21.1
Cc1cnc(N2C[C@H]3CCN(CC4CC4)C[C@H]3C2)nc1 | -8.8
COCC(=O)N1C[C@H](N(C)Cc2cncnc2)[C@H]2OCCC[C@H]21 | 3.58
COCCN1C[C@H]2CC[C@@H]1CN(C(=O)c1ccc(Cl)cc1)C2 | 2.81
COCCN1CC[C@@H]2CN(Cc3nccn3C)C[C@@H]2C1 | 3.59
Cc1cc(CN2CCCC2)cc(Oc2ccc3c(c2)CC(CN)O3)c1 (stereo unspecified) | -31.6
Cc1noc([C@H]2COC[C@H]3CN(C(=O)Cc4cccs4)C[C@H]32)n1 | -9.33
O=C(C1=CCCC1)N1C[C@@H]2COC[C@]2(COCC2CC2)C1 | -3.2
CN(C)C[C@]12COC[C@H]1CN(C(=O)Cc1ccc3c(c1)OCO3)C2 | 7.79
c1cncc(COCC2CC[C@H]3[C@H]2OCCN3Cc2ccoc2)c1 (stereo partly specified) | 3.35
CC(=O)N1CCC(c2cncc(N3CCOCC3)n2)CC1 | 55.4
O=C(CCN1C[C@H]2CC[C@@H]1CN(c1ncccn1)C2)NCc1ccco1 | -5.46
O=C1C[C@@H]2[C@H](CCN2Cc2ccco2)N1c1ccsc1 | -3.07
N#Cc1cccc(CN2CC[C@@H]3[C@@H]2CC(=O)N3CCN2CCCC2)c1 | -6.88
CNC(=O)[C@H]1C[C@@H]2CN(C(=O)Nc3ccccc3)C[C@H]1O2 | -3.31
c1ccc(CO[C@H]2C[C@@H]3CN(Cc4cncnc4)C[C@@H]3C2)cc1 | -9.01
Cc1cc(C)n(CCCC(=O)N2CC[C@H]3NCCC[C@]3(CO)C2)n1 | -5.5
Cc1cnc(N2C[C@@H]3[C@@H](C(=O)NC(C)C)CCS(=O)(=O)[C@@H]3C2)nc1 | 8.69
O=C(Nc1ccccc1)[C@H]1CN2CC[C@H]1C[C@@H]2Cn1cc(CCO)nn1 | -1.69
Cc1nc(CN2C(=O)CC[C@@H]3[C@H]2CCN3C(=O)c2ccccn2)cs1 | 2.69
O=C(NC[C@]12COC[C@H]1CN(Cc1nccs1)C2)c1cscn1 | 2.68

Compound | Percent Effect [%]
COc1ccc(CN2C[C@@H](N(C)Cc3ccco3)[C@H]3OCCC[C@H]32)cc1 | 8.12
Cc1cc(CN2C[C@@H]3CCCO[C@@H]3[C@H](Nc3ccccn3)C2)no1 | -4.49
Cn1cc(CN2CC[C@@H]3[C@@H](CCC(=O)N3CCc3ccccc3)C2)cn1 | -11.2
COc1cc2c(cc1-c1nc3c(cnn3C(C)C)[nH]1)OCO2 | 56.2
Cc1ccc(CN2C[C@H]3CN(CC4CCN(C)CC4)C(=O)[C@H]3C2)s1 | -7.79
CN(C)CCN1C[C@@H]2OCCN(Cc3cnn(C)c3)[C@@H]2C1 | 12
COCCNC(=O)[C@H]1C[C@@H]2CCN(c3ncccn3)C[C@H]2O1 | -14.4
CC(=O)N1CCC(N2CCN3C(=O)N(c4ccccc4)C[C@H]3C2)CC1 | -1.27
Cc1ccc2[nH]c(CO[C@H]3CN(c4ccc(C#N)cn4)C[C@H]3F)nc2c1 | 78.4
CC(C)CN1C(=O)CC[C@H]2CN(Cc3ncc[nH]3)CC[C@H]21 | -3.16
CN1C[C@H]2C[C@H](C(=O)Nc3cccnc3)[C@@H](C1)O2 | -5.71
CN(C)c1nccc(N2CCO[C@H]3CN(Cc4ccsc4)C[C@H]32)n1 | -1.49
COCCN1C[C@@H]2CN(Cc3cccc(F)c3)CCC[C@]2(C(=O)O)C1 | -13.3
Cc1cccc(CN2C(=O)CC[C@H]3[C@@H]2CCN3CC(=O)N(C)C)n1 | 2.64
Cc1noc([C@@H]2C[C@H]3CN(Cc4ccc5c(c4)OCO5)C[C@H]3O2)n1 | 2.95
CCN1C[C@H]2CCN(C(=O)c3cc[nH]n3)CC[C@H]2S1(=O)=O | -1.84
Cc1nc(-c2ccc(CC(=O)N3CCNC(=O)C3)cc2)cs1 | -0.00295
COCCNC(=O)[C@H]1C[C@@H]2CCN(c3ccncn3)C[C@H]2O1 | -14.9
CCCN1CCN(C(=O)c2cnc(C)nc2)[C@H]2CS(=O)(=O)C[C@H]21 | 5.85
NS(=O)(=O)N1CCc2ccc(NC(=O)Cc3ccccc3F)cc21 | 21.3
Cc1cnc(CNC(=O)[C@@H]2CC[C@@H]3[C@@H](CCN3Cc3ccco3)O2)cn1 | -0.464
CCc1cnc(N2C[C@H]3C[C@H](C(=O)N4CCOCC4)[C@@H](C2)O3)nc1 | 7.75
Cc1cccnc1[C@]1(O)CC[C@H]2CN(Cc3cccc(Cl)c3Cl)C[C@H]21 | 0.575

Compound | Percent Effect [%]
Cc1noc([C@@]23CCO[C@@H]2CCN(C(=O)CN(C)C)C3)n1 | -12.4
CC(C)N1CC[C@H]2[C@H](C[C@@H](Cn3cncn3)N2c2nccs2)C1 | 9.71
CN(C)C(=O)CO[C@H]1CN(Cc2ccoc2)[C@@H]2COC[C@H]12 | -6.93
CC(C)NC(=O)N1CCC2(CC1)CC[C@@]1(C(=O)N(C)C)CN(C)C[C@@H]21 | -5.9
Cc1cccc(CN2CCCC[C@H]3CN(c4ncccn4)C[C@H]32)c1 | 3.15
COc1ccc(CC(=O)N2C[C@H]3CN(Cc4ccccn4)C[C@H]3C2)cc1 | -3.43
C[C@@H]1C(=O)NC[C@H]2CN(CCc3ccccc3)C[C@H]21 | 11.1
CC(=O)N1CCC(c2cncc(N3CCC(O)C3)n2)CC1 (stereo unspecified) | -28.1
O=C(NCCc1cccs1)[C@]12COC[C@H]1CN(Cc1ccccn1)C2 | 21.1
CN(C)C(=O)N1CC[C@H]2[C@H]1CCN2c1nncs1 | -2.44
Cc1nc(NCC2CC2)nc2c1COCC21CCN(C(=O)C(C)(C)C)C1 (stereo unspecified) | 97.5
CC(=O)N1[C@H](Cn2cncn2)C[C@@H]2CN(Cc3ccccn3)CC[C@@H]21 | -7.75
O=C(Nc1cnccn1)[C@@H]1CCO[C@@H]2CCN(Cc3ccsc3)C[C@@H]21 | -0.52
COCC(=O)N1CCN(S(=O)(=O)c2cccs2)[C@H]2CS(=O)(=O)C[C@H]21 | 21.1
COCCN1C[C@H]2CN(C(=O)NC(C)C)CCN2C1=O | -7.02
Cc1noc(C)c1CN1C[C@H]2CNC[C@H]2C1 | 3.63
Cc1noc([C@H]2CC[C@@H]3[C@@H](CCN3S(=O)(=O)C3CC3)O2)n1 | 16.5
Cc1ccoc1C(=O)N1C[C@@H](OCC2CCOCC2)[C@H]2OCCC[C@H]21 | -0.469
O=C(CN1C[C@H]2CC[C@@H]1CN(Cc1ccccn1)C2)Nc1ccccc1 | -28.1
Cn1cc(N2CC[C@@H]3CN(Cc4ccncc4)C[C@H]3C2=O)cn1 | 6.53
CCc1ccc(CN2C[C@@H]3COC[C@H](NS(C)(=O)=O)[C@@H]3C2)o1 | -9.73
Cc1ccc(CN2C[C@@H]3CCN(Cc4cccnc4)C(=O)[C@H]3C2)s1 | 13.6
CN(C[C@H]1CN2CC[C@H]1C[C@@H]2CNC(=O)c1ccco1)c1ccccc1 | 3.33

Compound | Percent Effect [%]
CC(C)N1C[C@@H]2CN(C(=O)NCc3ccccc3)CCC[C@]2(C(=O)O)C1 | -0.327
O=C(c1cccnc1)N1C[C@@H]2OCCN(CCN3CCCC3)[C@@H]2C1 | 4.78
Cc1ccc(CN2CC[C@@H]3[C@@H]2CCN3C(=O)Cc2cccs2)o1 | 16.6
Cc1noc([C@@]23CCO[C@@H]2CCN(C(=O)c2c(C)noc2C)C3)n1 | -20.2
CNCCN1C(=O)CC[C@H]2CN(c3cnc4ccccc4n3)CC[C@H]21 | -92.8
Fc1cnc(N2CCO[C@H]3CN(CC4CCOC4)C[C@H]32)nc1 (stereo partly specified) | -12.3
O=S(=O)(NC[C@]12COC[C@H]1CN(c1ncc(F)cn1)C2)C1CC1 | -0.384
CN(C)CCN1CCO[C@H]2CN(Cc3cnn(C)c3)C[C@H]21 | -9.41
CO[C@H]1CN(Cc2ccc(C)o2)[C@@H]2CCCO[C@H]12 | -4
COc1ccc(CN2C[C@H]3C[C@H](C(=O)Nc4cccnc4)[C@@H](C2)O3)cc1 | 7.77
Cc1nnc(N2C[C@@H](Oc3ccccn3)[C@H]3OCCC[C@H]32)s1 | 9.54
O=C(c1ccoc1)N1CCO[C@@H]2CNC[C@@H]21 | -6.03
Cc1nc(-c2ccc(CC(=O)N3CCN(C(=O)C(C)C)CC3)cc2)cs1 | 88.4
O=C1NC(c2ccccc2)=N[C@@]12CC[C@@H]1CN(Cc3ccco3)C[C@@H]12 | -1.45
C[C@H]1C[C@H]2CN(C(=O)CCc3ccccc3)CC[C@H]2O1 | -7.99
CC(C)OC(=O)N1C[C@H]2CC[C@@H]1CN(C(=O)c1ccccc1)C2 | -3.47
CCC(=O)N1C[C@@H]2CCN(c3cnccn3)C[C@@H]2C1 | 27.9
Cc1ncsc1CN1CC[C@H]2OCC[C@@]2(C(=O)NCC2CC2)C1 | 8.1
CCS(=O)(=O)N1C[C@H]2CN(CC3CC3)C(=O)[C@H]2C1 | 7.7
